m-calpain inh – calpain II (pig) inhibition; purified calpain II, fluorogenic peptide substrate, 30 min; inhibition, % at 16 µM; hit rate 0.37% among 220,000; AID 1236;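 active = inhibition above about 50%, limit read from the data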
Lmaj promast – reduces viability of Leishmania major promastigotes. resazurin fluorescence viability. inhibition, % at 10 µM. hit rate 9% among 200,000; in the data active = inhibition above about 50%;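 also: promastigotes grown with compound for 44 hours at 28 °C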
ROMK primary – human ROMK K+ channel modulation, primary screen | Tet-inducible ROMK, thallium flux fluorescence; actives lie on both sides | B-score at 10 µM | hit rate 2% among 130,000 | P48048 | AID 1918;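 active = signal ratio slope over the read window, or its plate-corrected B-score, at least 3 SD from the plate mean, either direction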;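 also: B-score of the F/F0 ratio slope over 7 to 12 s after thallium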
Target sequence (P48048 whole entry, looked up): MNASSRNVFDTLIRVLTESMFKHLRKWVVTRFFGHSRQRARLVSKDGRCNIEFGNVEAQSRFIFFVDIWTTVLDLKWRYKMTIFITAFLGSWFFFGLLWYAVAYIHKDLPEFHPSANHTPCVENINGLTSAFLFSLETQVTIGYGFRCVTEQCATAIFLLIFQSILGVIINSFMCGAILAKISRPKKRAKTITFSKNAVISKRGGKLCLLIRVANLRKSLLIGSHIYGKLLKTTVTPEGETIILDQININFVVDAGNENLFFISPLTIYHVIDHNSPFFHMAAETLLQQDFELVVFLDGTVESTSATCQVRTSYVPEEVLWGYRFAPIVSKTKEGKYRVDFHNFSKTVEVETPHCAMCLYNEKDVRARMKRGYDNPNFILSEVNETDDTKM
KCC2 mod – KCC2 (human) Cl- transport modulation; KCC2 cells, thallium flux FluoZin-2 fluorescence; B-score of Tl+ flux slope (higher = more flux/activation; lower = inhibition) at 10 µM; hit rate 2.2% among 190,000; AID 1456;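 active = thallium flux slope and its plate-corrected score both differing from the plate sample mean at a set confidence after two filtering rounds, in either direction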;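 also: slope of fluorescence scaled to starting intensity during 10 to 20 s after thallium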
WT yeast gro inh – growth inhibition of WT yeast, mitochondrial fusion screen. AID 1362. hit rate 2.1% among 190,000. mitochondrial fusion phenotypic screen, WT strain. inhibition, % at 10 µM; in the data active = inhibition above about 58%; tested in S. cerevisiae
KCC2 sec1 – confirmation of human KCC2 transport modulators; AID 1713; normalised thallium flux (F/F0 slope) at 10 µM; HEK293-KCC2, thallium flux, FluoZin2 fluorescence; stronger effect = higher value; shares compounds with KCC2 mod; hit rate 15% among 3,700;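 active = thallium flux slope above the same plate's solvent-only control mean plus 3 SD; inconclusive = the two replicate wells disagree; inactive = no significant difference from solvent-only control wells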
KCC2 bumet counter – bumetanide-insensitive thallium flux in KCC2 cells with ouabain, counter-screen | shares compounds with KCC2 mod | HEK293-KCC2 + bumetanide/ouabain, thallium flux FluoZin2; stronger effect = higher value | normalized thallium flux at 10 µM | hit rate 49% among 3,700;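 active = thallium entry rate above the same plate's blocked-transporter control wells by more than 3 SD; inconclusive = the two repeat wells disagree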;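 also: raw slope of fluorescence over initial fluorescence between 10 and 20 s after thallium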
KCC2 sec2 – confirmation of human KCC2 transport modulators. shares compounds with KCC2 mod. HEK293-KCC2, thallium flux FluoZin2 fluorescence; actives lie on both sides; F/F0 rise rate, 10–20 s post-thallium. normalized thallium flux at 10 µM. hit rate 23% among 3,700;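 active = thallium flux slope more than 3 SD above or below the plate's solvent-only control mean, mostly below; inconclusive = the two repeat wells disagreed; inactive = no significant shift from solvent-only controls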;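 also: raw slope with 0.1% DMSO as baseline and bumetanide as block control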
HEK293 Tl flux – acts in parental HEK cells, KCC2 counter-screen; hit rate 46% among 3,700; shares compounds with KCC2 mod; HEK293 parental cells, thallium flux FluoZin2, ouabain; baseline-ratio fluorescence slope, 10–20 s after thallium; thallium flux rate (normalised fluorescence) at 10 µM;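 active = thallium flux rate significantly above the same plate's solvent-only control wells, beyond their mean plus 3 SD; inconclusive = the two replicate wells gave conflicting results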
KCC2 retest ouab – confirmation of human KCC2 modulators with ouabain; shares compounds with KCC2 mod; HEK293-KCC2, thallium flux FluoZin2 fluorescence; bidirectional: low = inhibitor, high = activator; raw Tl+ flux slope (below DMSO = inhibition, above = activation) at 10 µM; hit rate 48% among 3,700; AID 1717;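 active = thallium flux slope beyond 3 SD from same-plate DMSO control mean in most replicates, usually higher, sometimes lower; inconclusive = repeat tests gave conflicting results; inactive = no significant difference from controls in most replicates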;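 also: slope of initial-normalized fluorescence between seconds 10 and 20 after thallium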
HEK counter2 – acts in parental HEK cells, second KCC2 counter-screen. thallium flux slope at 10 µM. HEK293 parental, thallium flux FluoZin-2 fluorescence slope. shares compounds with KCC2 mod. hit rate 33% among 3,700;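 active = thallium flux slope above the same plate's solvent-control mean plus 3 SD in both duplicate wells; inconclusive = duplicate wells that disagreed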;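 also: run without ouabain in cells lacking the KCC2 cotransporter; slope of fluorescence scaled to its starting value between 10 and 20 s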
An asterisk follows results filed as active; ? = inconclusive; . = no result given. Shown are actives, neighbours in structure and some others; about 12% of the full set was active somewhere.

SMILES	m-calpain inh	Lmaj promast	ROMK primary	KCC2 mod	WT yeast gro inh	KCC2 sec1	KCC2 bumet counter	KCC2 sec2	HEK293 Tl flux	KCC2 retest ouab	HEK counter2
Cc1cc(C)cc(NC(=S)N=Nc2c(O)n(C)c3ccc(S(=O)(=O)N4CCOCC4)cc23)c1	-21.4	24.9	.	6.75*	5.7	0.00681	0.0176*	?	0.0245*	0.0275*	0.017*
Nc1ccc(C23CC4CC(CC(CO)(C4)C2)C3)cc1	-38.8	-3.8	.	-1.24	-25.2	.	.	.	.	.	.
C/C(=C/c1ccccc1)C(=O)N1CC(C)OC(C)C1 (centres undefined)	-5.5	-1.4	-0.321	-0.164	15.8	.	.	.	.	.	.
COc1ccc(Sc2ncnc3onc(C)c23)cc1	17.5	22.5	-0.543	0.24	5.4	.	.	.	.	.	.
C=CCC(Nc1ccccc1)c1ccc(OC)c(OC)c1 (centres undefined)	-9.4	.	-0.543	0.0831	.	.	.	.	.	.	.
Cc1noc(C)c1S(=O)(=O)N1CCC(C(=O)N2CCN(c3ccc(F)cc3)CC2)CC1	10.1	4.4	-0.118	-4.88*	3.9	0.00559	?	0.0255*	0.00696	?	0.0106
CCOc1nc(SCCOc2ccc(C)cc2)nc(N(C)C)n1	28.8	2.5	-0.259	-1.79	51.0	.	.	.	.	.	.
C/C(=N\NC(=O)c1cccc(Cl)c1)C1C(=O)c2ccccc2C1=O	-7.9	96.7*	-1.42	-3.69*	-6.7	0.00694	0.00949*	0.0272	0.0074	?	0.0089
CCOc1ccc(NC(=O)CC2C(=O)NCCN2C(=O)c2ccc(Cl)cc2)cc1 (centres undefined)	-14.4	-4.2	-0.369	-0.864	8.7	.	.	.	.	.	.
COc1cccc(C(=O)OCC(=O)NC(=O)NC2CCCC2)c1O	1.6	13.1	0.968	10.8*	-3.2	0.01	0.017*	0.0345	0.0203*	0.0265*	0.0144*
COc1ccc(NCC(=O)n2c(C)c(C)c3ccccc32)cc1	6.0	-3.7	1.76	0.259	-2.6	.	.	.	.	.	.
CCN(CC)CCN(Cc1cc2ccc(C)cc2[nH]c1=O)C(=O)NC1CCCCC1	-26.3	5.1	-0.329	0.824	4.6	.	.	.	.	.	.
Cc1ccc(Cn2c(SCC(=O)Nc3cc(C)on3)nc3ccccc3c2=O)cc1	-4.5	8.4	0.0389	.	14.5	0.00652	0.00545	?	0.0162*	0.0273*	0.019*
CCOc1ccccc1N1C(=O)c2ccc(C(=O)Nc3cccnc3)cc2C1=O	-18.2	-8.6	.	-4.62*	15.0	0.009	0.00685	0.0322	0.00762	0.0227	0.0106
COc1cc(OC)cc(C2=NC3(CCC(C)CC3)NC2=S)c1 (centres undefined)	1.5	6.1	-2.73	17.5*	28.1	0.0117	0.0194*	0.0347	0.0247*	?	0.0115
CCOC(=O)CSc1nc2ccccc2c(=O)n1CCCCCC(=O)NCc1ccco1	10.4	6.0	.	-4.07*	13.6	0.00838	?	0.0328	0.00705	0.0224	0.0109
O=C(OCCCCN1C(=O)c2ccccc2C1=O)c1n[nH]c2ccccc12	22.1	21.4	.	-2.92*	5.5	0.00476	0.00674*	0.0282	?	?	0.0105
CCOCCCNC(=O)/C(C#N)=C/c1cc(Br)c(O)c(Br)c1	-2.9	.	.	-4.01*	.	0.00726	0.00398	0.0294	0.00694	0.017	0.00962
Cc1ccc(NS(=O)(=O)c2ccc(Cl)c(C(=O)Nc3ccccc3-c3nc4ccccc4[nH]3)c2)cc1C	-98.7	25.4	0.439	0.121	13.6	.	.	.	.	.	.
CCCn1nc([N+](=O)[O-])c(C(C#N)c2nc3ccccc3o2)c(Cl)c1=O (centres undefined)	-2.3	-6.1	.	-6.58*	3.2	0.00722	?	0.022*	0.00576*	0.0119*	0.00886
O=C(Cn1[nH]c(=O)c2ccccc2c1=O)NC1CCN(Cc2ccccc2)CC1	-4.4	68.8*	.	-4.34*	-1.0	0.0179	0.00379	0.0293	0.00764	0.017	0.011
Cc1ccc2[nH]c(=O)c(CN(Cc3nnnn3C3CCCC3)C3CCCCC3)cc2c1	-4.0	49.3	-0.76	0.868	1.6	.	.	.	.	.	.
C=CCN(c1ccc(OC)cc1)S(=O)(=O)c1ccc(Cl)c(C(=O)OCC(=O)NC2CC2)c1	-11.1	-1.8	0.0746	-3.79*	-8.8	0.00925	0.00707	?	0.00598	0.0143*	0.00971
NC(=O)COC(=O)c1c2c(nc3ccccc13)CCCC2	-16.8	-1.1	0.0564	-0.396	-11.7	.	.	.	.	.	.
CC(/C=N/n1c(-c2cc(C)[nH]n2)n[nH]c1=S)=C\c1ccccc1	9.2	4.2	.	-4.42*	-23.6	0.00946	0.00651	0.0335	?	0.0188	0.0109
SMILES	m-calpain inh	Lmaj promast	ROMK primary	KCC2 mod	WT yeast gro inh	KCC2 sec1	KCC2 bumet counter	KCC2 sec2	HEK293 Tl flux	KCC2 retest ouab	HEK counter2
COC(=O)c1c(-c2cccc(C)c2)csc1NC(=O)C1CCCO1 (centres undefined)	-16.7	2.0	0.0983	-0.504	9.7	.	.	.	.	.	.
Cc1cc(C)c(S(=O)(=O)Nc2cccc3nsnc23)c(C)c1	15.9	-0.6	0.391	23*	11.0	0.0178*	0.0736*	0.0372	0.0408*	0.0735*	0.0186*
CCN1CCCC(CO)(Cc2ccccc2)C1 (centres undefined)	-6.3	1.1	-1.05	-0.263	-2.9	.	.	.	.	.	.
CC1=CC(C)(C)n2c(O)c(N=N)c3cc(C)cc1c32	26.6	1.7	.	-1.45	21.2	.	.	.	.	.	.
COc1cccc(C2CC(c3ccccc3Cl)n3ncnc3N2)c1 (centres undefined)	11.4	0.4	.	0.166	36.0	.	.	.	.	.	.
O=C(N/N=C/c1ccccn1)c1cc(-c2ccccc2)nc2ccccc12	15.8	.	.	11.7*	.	0.00858	0.0232*	0.0301	0.0102*	?	0.00961
CCOC(=O)CSc1nc(=O)n2ccc(C)cc2n1	-18.1	0.8	0.213	.	-3.6	.	.	.	.	.	.
CC(=O)Nc1ccc(S(=O)(=O)Nc2c(C)nn(-c3ccccc3)c2C)cc1	11.0	-4.9	.	.	15.2	0.00668	0.00429	0.0302	?	0.0162	0.00897
CC12CN3CC(C)(CN(C1)C3c1ccc(F)cc1)C2 (centres undefined)	22.6	-4.4	-0.847	0.562	14.1	.	.	.	.	.	.
O=C1NC[C@@H](Cc2cccc3ccccc23)N(CC2CCCCC2)C1=O	5.5	.	.	-2.99*	.	0.00541	0.00466	0.0244*	0.00696	0.016	0.00933
O=c1cc(-c2c(F)c(F)c(F)c(F)c2F)oc2c(F)c(F)c(F)c(F)c12	-9.8	57.9*	.	-2.72*	50.4	0.00678	?	0.0308	0.00783	0.0196	0.0107
O=C(NNC(=O)c1ccccc1O)c1ccco1	6.0	-0.1	0.749	0.838	6.6	.	.	.	.	.	.

Assay outcomes from PubChem BioAssay.
